KCNQ2 enhance: enhances the rat KCNQ2 potassium channel; CHO-K1 KCNQ2, FluxOR thallium flux fluorescence; stronger effect = higher value; O88943; AID 2239; 310,000 tested, 0.54% active; B-score at 10 µM;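 active = fluorescence ratio B-score at least 3 SD of library B-scores, with initial fluorescence B-score within 3 of them, cut at about 5.3 in these data; same plate scores as AID 2156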;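 note: B-score of peak minus minimum over baseline fluorescence ratio after K+ and Tl+ stimulus; positive B-score means potentiation of KCNQ2 with more thallium influx and brighter signal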
Target sequence (O88943 whole entry, looked up): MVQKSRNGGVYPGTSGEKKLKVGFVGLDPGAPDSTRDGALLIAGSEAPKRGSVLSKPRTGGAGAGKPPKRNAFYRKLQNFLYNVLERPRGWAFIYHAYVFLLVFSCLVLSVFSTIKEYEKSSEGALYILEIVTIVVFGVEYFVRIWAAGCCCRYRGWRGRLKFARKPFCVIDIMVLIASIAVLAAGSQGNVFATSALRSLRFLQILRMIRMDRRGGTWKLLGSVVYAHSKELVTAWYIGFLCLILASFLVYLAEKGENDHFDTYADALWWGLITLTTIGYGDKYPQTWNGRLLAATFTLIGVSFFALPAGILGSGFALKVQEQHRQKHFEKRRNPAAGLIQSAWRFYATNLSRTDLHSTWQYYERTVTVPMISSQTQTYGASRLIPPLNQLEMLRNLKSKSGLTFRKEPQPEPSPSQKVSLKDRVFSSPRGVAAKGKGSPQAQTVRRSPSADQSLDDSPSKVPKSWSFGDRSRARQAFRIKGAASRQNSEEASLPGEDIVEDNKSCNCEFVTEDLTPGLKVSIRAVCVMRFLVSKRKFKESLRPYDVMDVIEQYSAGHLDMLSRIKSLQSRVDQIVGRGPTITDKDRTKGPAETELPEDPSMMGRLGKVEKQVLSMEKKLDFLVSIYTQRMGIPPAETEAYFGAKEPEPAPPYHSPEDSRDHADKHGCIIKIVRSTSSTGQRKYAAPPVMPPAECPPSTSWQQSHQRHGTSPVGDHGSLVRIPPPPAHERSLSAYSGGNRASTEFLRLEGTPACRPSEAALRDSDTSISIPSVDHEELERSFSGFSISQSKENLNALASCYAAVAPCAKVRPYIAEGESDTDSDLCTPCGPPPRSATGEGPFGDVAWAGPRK
KCNQ2 inh: blocks the rat KCNQ2 potassium channel | O88943 | CHO-K1 KCNQ2, FluxOR thallium flux, 20 min; stronger effect = lower value | B-score at 10 µM | 310,000 tested, 1.1% active | AID 2156;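 active = fluorescence ratio B-score at most minus 3 library SDs, with starting brightness B-score within 2 library SDs, cut at about -5.5 in these data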
An asterisk follows results filed as active; i = inactive; . = no result shown. Most compounds without a hit are left out; they make up all but 1.6% or so of the library.

SMILES	KCNQ2 enhance	KCNQ2 inh
CCC(=O)Nc1cc(-c2nn(C)c(=O)c3ccccc23)ccc1N1CCOCC1	.	i
COCCCC1CCN(Cc2nc(-c3ccccc3)no2)CC1	0.37	i
Cc1ccccc1CNS(=O)(=O)c1ccccc1[N+](=O)[O-]	0.52	i
CCc1nc(SCC(=O)Nc2ccccc2)c2c(=O)n(C)c(=O)n(C)c2n1	0.55	i
CC[C@@]12C(=O)N(c3cccc(F)c3)C(=O)N1[C@H](c1cccc(C)c1)[C@@H]1C(=O)N(Cc3ccccc3)C(=O)[C@@H]12	0.68	i
COc1ccccc1NC(=O)c1cc(S(=O)(=O)NC2CCCC2)ccc1F	.	i
O=c1c2cc(Cl)ccc2[nH]c(=S)n1Cc1ccco1	.	i
Cc1cccc(S(=O)(=O)N2CCC(CO)(Cc3ccccc3)CC2)c1	.	i
CCn1cc(CCC(=O)NCCc2ccccc2)c2ccccc21	.	i
CCCCOc1ccc(-c2csc(N)n2)cc1[N+](=O)[O-]	1.8	i
CC(C)(C)OC(=O)[C@H]1[C@H](c2ccc([N+](=O)[O-])cc2)C2(C(=O)c3ccccc3C2=O)C2c3ccccc3C=NN21 (some centres undefined)	-6.1	-6.1*
Cc1cc(Oc2ccc(C)c(Cl)c2)nc(SCC(=O)c2ccccc2)n1	7*	i
CCN(CC(=O)Nc1ccccc1Br)C1CCCCC1	.	i
COC(=O)c1ccc(/C=N/OCC(=O)NC2CCCCCCC2)cc1	.	i
CCn1cnc2c1c(=O)n(Cc1cccc([N+](=O)[O-])c1)c(=O)n2Cc1ccccc1	0.22	i
Cc1nc(N2CCN(c3ccccc3)CC2)nc2c1C(=O)CCC2	1.4	i
Cc1nn(-c2cccc3cccnc23)c(=O)c2ccccc12	.	i
CCCCNC(=S)Nc1ccc(Cl)cc1	2.1	i
O=c1cc(CSc2nnc(COc3ccccc3)n2-c2ccccc2)c2ccccc2[nH]1	.	i
S=c1[nH]nc(COc2ccccc2)n1/N=C/c1ccc(Cl)c(Cl)c1	.	i
CS(=O)(=O)N(CC(=O)N1CCN(C(c2ccccc2)c2ccccc2)CC1)C1CCCCC1	2.1	i
O=C(NCc1ccc2c(c1)OCO2)c1nnc(Cc2ccc(Cl)cc2)o1	0.87	i
Cc1ccc(NC(=O)c2ccc3c(c2)N(CC(=O)N2CCCCC2)C(=O)C(C)(C)O3)cc1	-7.9	-7.9*
CCOC(=O)Nc1ccc2c(c1)N(C(=O)CN)c1ccccc1CC2	.	i
Cc1ccnc(NC(=O)Cn2c(=O)oc3cc(S(=O)(=O)N4CCCC4)ccc32)c1	0.6	i
SMILES	KCNQ2 enhance	KCNQ2 inh
COc1cc(OC)cc(C(=O)Nc2ccc(N(C)C)c3ccccc23)c1	0.66	i
O=C(c1cc(Cl)nc2ccccc12)N1CCc2ccccc2C1	.	i
O=C(CCC1CCCCC1)NCCN1C2=NC[C@H](Cc3ccc(O)cc3)N2C[C@H]1Cc1ccc(O)cc1	0.57	i
CN(C)c1cccc(C(=O)OC(C(=O)Nc2ccc(Cl)cc2C(F)(F)F)c2ccccc2)c1 (centres undefined)	-8	-8*
C=C[C@]1(C)C=C2CCC3[C@](C)(CCC[C@@]3(C)C(=O)O)C2CC1 (some centres undefined)	.	i
CC1CCN(c2nnc(-c3ccccc3)c3ccccc23)CC1	-5.8	-5.8*
O=S(=O)(Nc1c(S(=O)(=O)c2ccccc2)c2nc3ccccc3nc2n1C1CCCCC1)c1ccccc1	-6.2	-6.2*
COc1cc(-c2nc(-c3ccc4c(c3)-c3ccccc3S4(=O)=O)c(-c3ccccc3)[nH]2)cc(OC)c1OC	-7	-7*
c1ccc2c(c1)CCN(c1ncnc3c1[nH]c1ccccc13)C2	.	i
CC(C)c1ccc(NC(=O)[C@H](Cc2c[nH]c3ccccc23)NC(=O)[C@@H]2Cc3ccccc3CN2)cc1	-8.2	-8.2*
CCc1ccc(S(=O)(=O)NCCc2csc(-c3ccccc3)n2)s1	.	i
C=CCN(CC=C)C(=S)NC(=O)/C=C/c1ccccc1	0.7	i
CCOC(=O)CSc1nc2ccccc2c(=O)n1CC1CCCC1	-6.1	-6.1*
COc1ccc(CNC(=O)COC(=O)c2ccc(OCc3c(C)noc3C)cc2)cc1OC	0.44	i
CC(O)(C#CCN1CCCCC1)c1ccccc1 (centres undefined)	1.3	i
CCC(C)c1ccc(NC(=O)COc2c(F)c(F)c(C(F)(F)F)c(F)c2F)cc1 (centres undefined)	6.1*	i
CCn1c2c(c(=N)c3c1CCC3)CCC2	.	i
CCCCS(=O)CC(O)COc1ccc(C(C)(C)C)cc1 (centres undefined)	1.1	i
CCN(CC)c1ccc(CN(C(=O)c2ccco2)C2CCS(=O)(=O)C2)cc1 (centres undefined)	0.03	i
O=C(CN1C(=O)COc2ccccc21)N(Cc1ccccc1)Cc1ccccn1	-6.1	-6.1*
Cc1c(C(N)=O)c(-c2ccccc2)nn1-c1ccccc1	0.5	i
C/C(=N\OCC(=O)Nc1ccccc1C(=O)O)c1cccs1	0.2	i
CN1CCN(C2=C(Cl)C(=O)C(c3cnc(N4CCCCC4)s3)=C(Cl)C2=O)CC1	-9	-9*
C/C(=C\C(=O)c1ccc(Br)cc1)Nc1cccc(Cl)c1	-6.2	-6.2*
COC(=O)C1=C(C)N(c2cccc(C)c2)C(=O)/C1=C\c1cccs1	-6.7	-6.7*
SMILES	KCNQ2 enhance	KCNQ2 inh
Cc1cc(N2CCN(C)CC2)nc2ccc(NC(=S)N3CCCCC3)cc12	.	i
CCC1=NN(C(=O)c2ccc(Br)cc2)C(O)(c2ccccc2)C1 (centres undefined)	6*	i
CCN(CC)S(=O)(=O)c1cc(C(=O)OCC(=O)NC2CCCc3ccccc32)ccc1C (centres undefined)	-7.7	-7.7*
c1ccc(Cn2c(CNc3nc4ccccc4n3CCN3CCCCC3)nc3ccccc32)cc1	-7.3	-7.3*
Cn1nc(-c2ccccn2)nc2c(=O)n(C)c(=O)nc1-2	7.4*	i
CCOC(=O)CNC(c1ccccc1)c1cc(Br)ccc1NC(C)=O (centres undefined)	.	i
Cn1cnc([N+](=O)[O-])c1NC(C)(C)C	0.13	i
COc1cccc(NC(=O)CCNS(=O)(=O)c2ccc(Br)s2)c1	.	i
CC(C)Sc1n[nH]c(=O)n1-c1cccc(C(F)(F)F)c1	0.35	i
COc1ccc(/C(N)=N/OC(=O)CCc2ccccc2)cc1OC	.	i
Clc1ccc2nc(N3CCNCC3)nc(-c3ccccc3)c2c1	-5.9	-5.9*
COc1cc([N+](=O)[O-])ccc1NC(=O)NCC1CCN(Cc2ccc(Cl)cc2)CC1	-6.1	-6.1*
COc1ccccc1NC(=S)NN1CCN(C)CC1	.	i
CNS(=O)(=O)c1ccc(NS(=O)(=O)c2ccccc2F)cc1	.	i
Cc1cc(C)c2nc(NCCCNC(=S)NCCCN(C)C)c(C#N)cc2c1	-7.3	-7.3*
COc1ccc(S(=O)(=O)N(C)CC(=O)NC2CCCCC2)cc1Cl	0.01	i
O=C(Nc1ccc(Br)cc1)/C(=C/c1cccc([N+](=O)[O-])c1)NC(=O)C1CCCCC1	-7.7	-7.7*
O=C(NC(=S)NCc1ccccc1)c1ccccc1F	0.78	i
O=C(CCc1nc2ccccc2[nH]1)Nc1ccccc1F	6.6*	i

Source: PubChem BioAssay
